From PubChem BioAssay (Tox21)
The source made the active and inactive calls. Unless noted, calls come from the whole dose curve; as a rule, active = well fitted curve in the direction sought with a large enough effect in the repeat runs; inconclusive = weak or mixed curves; inactive = no such curve, though single readings can be large; an effect the other way counts as inactive or inconclusive.

Legend:
[1] = qHTS assay for identifying genotoxic compounds that show differential cytotoxicity against isogenic chicken DT40 cell lines with known DNA damage response pathways - wild type cell line (AID 743012); note: nearly all actives have a fitted effect of over 60% in size; note: potency is the fitted concentration of half-maximal effect
Method in brief: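 Luminescent ATP viability signal (CellTiter-Glo, 30 min RT) recorded after wild type DT40 cells were incubated with compounds for 40 h at 37 C/5% CO2.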

[2] = qHTS assay for identifying genotoxic compounds that show differential cytotoxicity against isogenic chicken DT40 cell lines with known DNA damage response pathways - Rev3 mutant cell line (AID 743014); note: nearly all actives have a fitted effect of over 55% in size; note: potency is the fitted concentration of half-maximal effect
[3] = qHTS assay for identifying genotoxic compounds that show differential cytotoxicity against isogenic chicken DT40 cell lines with known DNA damage response pathways - Rad54/Ku70 mutant cell line (AID 743015); note: nearly all actives have a fitted effect of over 60% in size; note: potency is the fitted concentration of half-maximal effect
[4] = qHTS assay to identify small molecule antagonists of the androgen receptor (AR) signaling pathway using the MDA cell line - cell viability counter screen (AID 743041; note: nearly all actives have a fitted effect of over 45% in size)
Method in brief: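 Cytotoxicity counter screen: MDA-kb2 AR-luc cells, compound + R1881, 16 h, 37C, 0% CO2; CellTiter-Fluor added at 15.5 h, fluorescence read after 30 min.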

[5] = qHTS assay to identify small molecule antagonists of the thyroid receptor (TR) signaling pathway - cell viability counter screen (AID 743064); note: nearly all actives have a fitted effect of over 50% in size
Method in brief: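 Compounds were tested on GH3.TRE-Luc cells in the presence of T3 at 1 nM final. Following 23.5 h at 37 °C, cell viability was quantified by CellTiter-Fluor.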

[6] = qHTS assay to identify small molecule antagonists of the thyroid receptor (TR) signaling pathway (AID 743065); note: nearly all actives have a fitted effect of over 55% in size; note: potency is the fitted concentration of half-maximal effect
Method in brief: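 GH3.TRE-Luc rat pituitary cells (two TREs driving luciferase) were dosed with compound, then stimulated with 1 nM T3 (final) for 23.5 h at 37 C. ONE-Glo luminescence was the read-out, with CellTiter-Fluor fluorescence as the cytotoxicity counter-screen.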

[7] = tested on: thyroid hormone receptor (rat, GH3 cells); test: qHTS assay to identify small molecule agonists of the thyroid receptor (TR) signaling pathway (AID 743066; calls by dose curve)
[8] = qHTS assay to identify small molecule antagonists of the estrogen receptor alpha (ER-alpha) signaling pathway - cell viability counter screen (AID 743074; calls by dose curve;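 note: HEK293 cells carrying ER-alpha-UAS-bla reporter stimulated with 17beta-estradiol; nearly all actives have a fitted effect of over 45% in size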)
[9] = qHTS assay to identify small molecule antagonists of the estrogen receptor alpha (ER-alpha) signaling pathway using the BG1 cell line - cell viability counter screen (AID 743081);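 note: compound given together with 17beta-estradiol as the ER stimulus; nearly all actives have a fitted effect of over 45% in size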
[10] = qHTS assay to identify aromatase inhibitors - cell viability counter screen (AID 743084);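 note: cells stimulated with testosterone during compound exposure; nearly all actives have a fitted effect of over 55% in size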
[11] = qHTS assay to identify small molecule antagonists of the androgen receptor (AR) signaling pathway - cell viability counter screen (AID 743033; note: nearly all actives have a fitted effect of over 45% in size)
[12] = target: Aromatase (Homo sapiens) (UniProt P11511); test: qHTS assay to identify aromatase inhibitors (AID 743083); note: nearly all actives have a fitted effect of over 55% in size
[13] = target: Estrogen receptor (Homo sapiens) (UniProt P03372); test: qHTS assay to identify small molecule antagonists of the estrogen receptor alpha (ER-alpha) signaling pathway (AID 743069; active = well fitted curve in the direction sought with a large enough effect in the signal ratio in the repeat runs, not every such curve was filed as active; inconclusive = weak or mixed curves, or effect the other way; inactive = no such curve, though single readings can be large or run the other way; the % refers to the signal ratio)
Method in brief: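 Beta-lactamase FRET fluorescence is read after 2 hr at room temperature with LiveBLAzer B/G substrate. Before that, ER-alpha-bla HEK293 cells sit 4 hr after plating, then receive compound plus 17beta-estradiol and incubate 18 hr at 37C.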

[14] = target: Estrogen receptor (Homo sapiens) (UniProt P03372); test: qHTS assay to identify small molecule agonists of the estrogen receptor alpha (ER-alpha) signaling pathway (AID 743075; calls by dose curve;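 note: HEK293 GripTite cells with ER-alpha and UAS-driven beta-lactamase reporter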; note: potency is the fitted concentration of half-maximal effect)
[15] = target: Estrogen receptor (Homo sapiens) (UniProt P03372); test: qHTS assay to identify small molecule agonists of the estrogen receptor alpha (ER-alpha) signaling pathway using the BG1 cell line (AID 743079); note: nearly all actives have a fitted effect of over 20% in size; note: potency is the fitted concentration of half-maximal effect
[16] = qHTS assay to identify small molecule antagonists of the estrogen receptor alpha (ER-alpha) signaling pathway using the BG1 cell line (AID 743080; calls by dose curve;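 note: BG1 cells stimulated with 17beta-estradiol alongside compound; nearly all actives have a fitted effect of over 25% in size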; note: potency is the fitted concentration of half-maximal effect)
Method in brief: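 Endogenous full-length ER-alpha in BG1-Luc-4E2 cells drives a stably integrated 4×ERE luciferase gene; compounds were tested against 17beta-estradiol over 21.5 h, with luminescence and multiplexed viability fluorescence recorded.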

[17] = target: Androgen receptor (Homo sapiens) (UniProt P10275); test: qHTS assay to identify small molecule antagonists of the androgen receptor (AR) signaling pathway (AID 743035; active = well fitted inhibition curve with a large enough effect in the signal ratio in the repeat runs, not every such curve was filed as active; inconclusive = weak or mixed curves, or effect the other way; inactive = no such curve, though single readings can be large or run the other way; the % refers to the signal ratio)
Method in brief: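 Quantitative HTS of the Tox21 10K library used HEK293 AR-UAS-bla cells stimulated with R1881 alongside compound for 16 h at 37C, followed by beta-lactamase FRET detection (LiveBLAzer B/G, 2 h, RT).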

[18] = target: Androgen receptor (Homo sapiens) (UniProt P10275); test: qHTS assay to identify small molecule agonists of the androgen receptor (AR) signaling pathway using the MDA cell line (AID 743040; note: nearly all actives have a fitted effect of over 20% in size); settings: MDA-kb2 AR-luc cells, MMTV luciferase, 16 h; activity change: at 70.3 µM (top of the series), stronger effect = higher value
Method in brief: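 Luciferase read-out, ONE-Glo, 30 min RT. Cells: MDA-kb2 AR-luc, MMTV promoter with AR and GR response elements. Compound exposure 16 h, 37C, 0% CO2, after 5 h pre-incubation. qHTS agonist mode.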

[19] = target: Androgen receptor (Homo sapiens) (UniProt P10275); test: qHTS assay to identify small molecule antagonists of the androgen receptor (AR) signaling pathway using the MDA cell line (AID 743042; note: nearly all actives have a fitted effect of over 55% in size)
Method in brief: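 MDA-kb2 breast carcinoma cells carrying MMTV-luciferase (AR/GR responsive) were co-treated with compounds and the agonist R1881 for 16 h at 37C. Inhibition read as ONE-Glo luminescence; CellTiter-Fluor fluorescence measured in parallel for cytotoxicity.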

Measured: Potency

Aromatase (Homo sapiens), sequence (P11511 whole entry, looked up): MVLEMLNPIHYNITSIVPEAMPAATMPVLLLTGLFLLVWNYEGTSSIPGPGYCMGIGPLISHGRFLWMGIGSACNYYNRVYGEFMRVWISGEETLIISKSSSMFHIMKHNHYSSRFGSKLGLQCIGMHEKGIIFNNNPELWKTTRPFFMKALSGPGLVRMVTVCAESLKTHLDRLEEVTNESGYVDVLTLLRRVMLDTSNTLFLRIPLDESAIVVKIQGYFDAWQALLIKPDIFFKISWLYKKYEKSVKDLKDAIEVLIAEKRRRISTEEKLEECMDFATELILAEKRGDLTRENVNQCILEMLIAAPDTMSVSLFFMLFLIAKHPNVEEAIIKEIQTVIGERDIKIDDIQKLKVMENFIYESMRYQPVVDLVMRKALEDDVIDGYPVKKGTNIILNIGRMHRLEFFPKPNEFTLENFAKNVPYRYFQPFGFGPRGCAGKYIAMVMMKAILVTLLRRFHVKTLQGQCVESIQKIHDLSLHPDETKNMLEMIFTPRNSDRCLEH
Androgen receptor (Homo sapiens), sequence (P10275 whole entry, looked up): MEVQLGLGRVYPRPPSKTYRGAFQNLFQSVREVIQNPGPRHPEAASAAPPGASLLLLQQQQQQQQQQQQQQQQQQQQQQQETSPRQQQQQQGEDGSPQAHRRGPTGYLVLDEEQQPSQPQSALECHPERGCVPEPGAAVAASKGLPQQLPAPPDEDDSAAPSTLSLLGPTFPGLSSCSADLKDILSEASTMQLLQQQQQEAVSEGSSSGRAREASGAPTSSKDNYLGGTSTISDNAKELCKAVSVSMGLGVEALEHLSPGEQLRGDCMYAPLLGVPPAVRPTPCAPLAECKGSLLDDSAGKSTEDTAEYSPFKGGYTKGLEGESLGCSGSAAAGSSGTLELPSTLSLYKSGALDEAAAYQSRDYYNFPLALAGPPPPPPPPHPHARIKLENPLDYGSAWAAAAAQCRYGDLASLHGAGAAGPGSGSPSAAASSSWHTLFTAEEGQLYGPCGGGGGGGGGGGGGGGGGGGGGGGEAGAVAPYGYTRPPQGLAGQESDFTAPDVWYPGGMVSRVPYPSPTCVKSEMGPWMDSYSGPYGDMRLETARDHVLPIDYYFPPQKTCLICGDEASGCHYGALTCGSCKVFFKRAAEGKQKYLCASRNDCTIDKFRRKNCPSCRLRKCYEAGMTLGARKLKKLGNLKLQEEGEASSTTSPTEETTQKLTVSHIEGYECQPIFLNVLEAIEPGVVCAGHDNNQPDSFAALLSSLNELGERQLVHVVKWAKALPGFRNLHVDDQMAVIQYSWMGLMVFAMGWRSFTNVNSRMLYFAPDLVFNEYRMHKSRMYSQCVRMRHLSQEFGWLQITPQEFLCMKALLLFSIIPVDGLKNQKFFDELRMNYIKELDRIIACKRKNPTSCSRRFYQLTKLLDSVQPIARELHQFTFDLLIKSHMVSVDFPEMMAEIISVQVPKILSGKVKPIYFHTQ
Estrogen receptor (Homo sapiens), sequence (P03372 whole entry, looked up): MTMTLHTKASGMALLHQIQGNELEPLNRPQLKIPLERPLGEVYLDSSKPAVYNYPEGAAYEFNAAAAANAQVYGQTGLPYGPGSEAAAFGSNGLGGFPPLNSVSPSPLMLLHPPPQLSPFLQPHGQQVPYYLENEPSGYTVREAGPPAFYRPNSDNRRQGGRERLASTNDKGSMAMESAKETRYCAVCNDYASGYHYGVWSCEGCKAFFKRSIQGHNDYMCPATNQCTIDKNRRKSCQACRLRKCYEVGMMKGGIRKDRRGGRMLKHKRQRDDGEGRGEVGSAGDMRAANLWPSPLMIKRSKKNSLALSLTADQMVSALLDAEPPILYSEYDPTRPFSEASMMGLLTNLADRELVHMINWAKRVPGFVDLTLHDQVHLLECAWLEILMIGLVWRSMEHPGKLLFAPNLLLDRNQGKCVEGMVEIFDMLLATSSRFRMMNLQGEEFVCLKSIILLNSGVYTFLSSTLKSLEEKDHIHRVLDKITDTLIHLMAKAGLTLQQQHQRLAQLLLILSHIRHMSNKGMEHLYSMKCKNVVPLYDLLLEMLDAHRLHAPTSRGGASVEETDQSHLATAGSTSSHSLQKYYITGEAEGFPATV

Nc1ccccc1C(=O)OCCc1ccccc1
inactive: [1] | [2] | [3] | [4] | [5] | [6] | [7] | [8] | [9] | [10]

C[N+](C)(C)CCOC(=O)C(O)(c1ccccc1)c1ccccc1
inactive: [1] | [2] | [3] | [11] | [4] | [5] | [6] | [7] | [8] | [9] | [12] | [10]

CCC(C)(C)O
inactive: [1] | [2] | [11] | [4] | [6] | [7] | [13] | [8] | [14] | [15] | [9] | [12] | [10]

CC(C)C1(C)N=C(c2ncccc2C(=O)O)NC1=O (stereo not given)
inactive: [3] | [11] | [4] | [6] | [7] | [13] | [8] | [14] | [15] | [9] | [12] | [10]

CC(C)c1ccc(NC(=O)N(C)C)cc1
inactive: [1] | [11] | [4] | [5] | [6] | [7] | [8] | [14] | [9] | [12] | [10]
active: [2] 68.5 µM

NCCc1cc(O)c(O)cc1O
inactive: [11] | [4] | [7] | [8] | [14] | [15] | [16] | [9] | [12] | [10]
active: [1] 23.7 µM

CN[C@@H](C)[C@H](O)c1ccccc1
inactive: [1] | [3] | [11] | [4] | [5] | [6] | [7] | [8] | [14] | [9] | [12] | [10]
active: [15] 26.6 µM

CCCCCCCCCCCCN(C)C
inactive: [1] | [2] | [4] | [5] | [6] | [7] | [13] | [8] | [14] | [15] | [9] | [12] | [10]

O=C=NC1CCCCC1
inactive: [1] | [2] | [11] | [4] | [5] | [6] | [7] | [13] | [8] | [14] | [9] | [12] | [10]
active: [15] 12.2 µM

FC(F)OC(F)(F)C(F)Cl (stereo not given)
inactive: [1] | [2] | [11] | [17] | [18] | [4] | [19] | [5] | [6] | [7] | [8] | [9] | [12] | [10]

CCOC(=O)NC(O)C(Cl)(Cl)Cl (stereo not given)
inactive: [1] | [2] | [3] | [11] | [4] | [6] | [7] | [13] | [8] | [14] | [15] | [16] | [9] | [12] | [10]

O=C(O)c1cc(I)cc(I)c1I
inactive: [1] | [2] | [11] | [4] | [5] | [7] | [13] | [8] | [14] | [15] | [9] | [12] | [10]

CC[N+]1(C)CCCC(OC(=O)C(O)(c2ccccc2)c2ccccc2)C1 (stereo not given)
inactive: [1] | [2] | [3] | [11] | [4] | [5] | [6] | [7] | [8] | [9] | [12] | [10]

COc1ccccc1N1CCNCC1
inactive: [1] | [2] | [3] | [11] | [4] | [5] | [6] | [7] | [8] | [9] | [12] | [10]

C=CCOC(=O)C(C)(C)OC(=O)c1cc(-n2c(=O)cc(C(F)(F)F)n(C)c2=O)ccc1Cl
inactive: [4] | [5] | [6] | [7] | [13] | [8] | [14] | [15] | [9] | [12] | [10]
active: [1] 53.4 µM | [2] 30 µM | [3] 60 µM | [16] 26.8 µM

OCC1CO1 (stereo not given)
inactive: [1] | [2] | [11] | [4] | [5] | [6] | [7] | [8] | [14] | [15] | [16] | [9] | [12] | [10]

C#C[C@]1(O)CC[C@H]2[C@@H]3CCC4=CC(=O)CCC4=C3C=C[C@@]21CC
active: [1] 10.6 µM | [2] 13.3 µM | [3] 13.3 µM | [6] 23.7 µM | [14] 0.213 µM [inconclusive] | [15] 0.0422 µM | [16] 23.7 µM
inactive: [11] | [4] | [5] | [7] | [8] | [9] | [12] | [10]
